Laboratory results as given in PubChem BioAssay (NCATS).
Inconclusive results are not listed. Calls of active or inactive are those of the source. The call rests on the fitted dose curve; in most records, active means well fitted curve in the direction sought with a large enough effect; inconclusive means small, poorly fitted or top-dose-only effect, or another doubt; inactive means no such curve, though single readings can be large; an effect the other way counts as inactive or inconclusive.

How the values were obtained:
MCC-13 = test: qHTS assay to identify novel small-molecules to repurpose for Merkel cell carcinoma treatment (AID 1296009); conditions: MCC and control cell lines, CellTiter-Glo viability, 72 h; series mostly up to 46 µM; further: nearly all actives have a fitted effect of over 60% in size; further: potency means the concentration at half of the fitted maximal effect
Method in brief: (§1)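 Cell viability, measured as CellTiter-Glo luminescence, was normalized between DMSO and no-cell wells. The cells had been exposed to 8- or 11-point compound dilutions for 72 hr at 37 degree celsius.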

MKL-1 = test: as above; conditions: MCC and control cell lines, CellTiter-Glo viability, 72 h; series mostly up to 46 µM
Method in brief: as §1

MKL-2 = test: as above; conditions: MCC and control cell lines, CellTiter-Glo viability, 72 h; series mostly up to 46 µM
Method in brief: as §1

UISO = test: as above; conditions: MCC and control cell lines, CellTiter-Glo viability, 72 h; series mostly up to 46 µM
Method in brief: as §1

WaGa = test: as above; conditions: MCC and control cell lines, CellTiter-Glo viability, 72 h; series mostly up to 46 µM
Method in brief: as §1

CASKI = test: Primary qHTS to identify gynecologic anti-cancer compounds using libraries of approved drugs and bioactive compounds (AID 1345084); conditions: Gynecologic cancer cell panel viability, ATPlite luminescence, 48 h; series mostly up to 57.5 µM; further: nearly all actives have a fitted effect of over 55% in size; further: potency means the concentration at half of the fitted maximal effect
Method in brief: (§2)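 Five-concentration response, 48 h; readout is ATP-driven luciferase luminescence.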

HeLa = test: as above; conditions: Gynecologic cancer cell panel viability, ATPlite luminescence, 48 h; series mostly up to 57.5 µM
Method in brief: as §2

Hek293T = test: as above; conditions: Gynecologic cancer cell panel viability, ATPlite luminescence, 48 h, control line for the selectivity index; series mostly up to 57.5 µM
Method in brief: as §2

OV90 = test: as above; conditions: Gynecologic cancer cell panel viability, ATPlite luminescence, 48 h; series mostly up to 57.5 µM
Method in brief: as §2

PA-1 = test: as above; conditions: Gynecologic cancer cell panel viability, ATPlite luminescence, 48 h; series mostly up to 57.5 µM
Method in brief: as §2

SKOV3 = test: as above; conditions: Gynecologic cancer cell panel viability, ATPlite luminescence, 48 h; series mostly up to 57.5 µM
Method in brief: as §2

[1] = Drug repurposing screens with cells derived from glioblastoma tumor samples (AID 1345199); conditions: GBM patient neurospheres viability, ATP luminescence, 48 h; Potency: tumour line A; series mostly up to 46.1 µM; further: nearly all actives have a fitted effect of over 40% in size
Method in brief: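 Primary testing used CD133+ neurospheres from four GBM patients, seven concentrations, 48 h exposure and ATP-based viability; confirmation added three slower-growing patient lines.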

MCC-26 = test: qHTS assay to identify novel small-molecules to repurpose for Merkel cell carcinoma treatment (AID 1296009); conditions: MCC and control cell lines, CellTiter-Glo viability, 72 h; series mostly up to 46 µM; further: nearly all actives have a fitted effect of over 60% in size; further: potency means the concentration at half of the fitted maximal effect
Method in brief: as §1

C33A = test: Primary qHTS to identify gynecologic anti-cancer compounds using libraries of approved drugs and bioactive compounds (AID 1345084); conditions: Gynecologic cancer cell panel viability, ATPlite luminescence, 48 h; series mostly up to 57.5 µM; further: nearly all actives have a fitted effect of over 55% in size; further: potency means the concentration at half of the fitted maximal effect
Method in brief: as §2

Es-2 = test: as above; conditions: Gynecologic cancer cell panel viability, ATPlite luminescence, 48 h; series mostly up to 57.5 µM
Method in brief: as §2

Tov-21-G = test: as above; conditions: Gynecologic cancer cell panel viability, ATPlite luminescence, 48 h; series mostly up to 57.5 µM
Method in brief: as §2

Measured: Potency

O=C1NC(O)CCN1[C@@H]1O[C@H](CO)[C@H](O)[C@H]1O (stereo partly specified)
inactive: MCC-13 | MKL-1 | MKL-2 | UISO | WaGa

CCC(C(=O)O)C1CCC(C)C(C(C)C(O)C(C)C(=O)C(CC)C2OC3(C=CC(O)[C@@]4(CC[C@](C)(C5CC[C@@](O)(CC)C(C)O5)O4)O3)C(C)CC2C)O1 (stereo partly specified)
active: MCC-13 10500 nM | MKL-1 2960 nM | MKL-2 3320 nM | UISO 3720 nM | WaGa 2960 nM

CS(=O)(=O)N1CCc2c(-c3cnc(N)nc3)nc(N3CCOCC3)nc21
active: CASKI 2000 nM | HeLa 3550 nM | Hek293T 3550 nM | OV90 4470 nM | PA-1 1780 nM | SKOV3 1260 nM
inactive: MCC-13 | MKL-1 | MKL-2

CC(C(C)N1CC(=O)NC(=O)C1)N1CC(=O)NC(=O)C1 (stereo unspecified)
inactive: MCC-13 | MKL-1 | MKL-2 | UISO | WaGa

C=CCNc1c(O)cc2c(O)c1C[C@@H](C)C[C@H](OC)[C@@H](O)[C@@H](C)C=C(C)[C@H](OC(N)=O)[C@@H](OC)C=CC=C(C)C(=O)N2
active: MCC-13 5900 nM | MKL-1 11800 nM | UISO 2350 nM | WaGa 2090 nM

C=C1C(=O)O[C@H]2[C@@H]1CCC(C)=CCC[C@@]1(C)O[C@@H]21
active: MCC-13 16600 nM | MKL-1 7430 nM | MKL-2 1870 nM | UISO 14800 nM | WaGa 7430 nM

CCOC(=O)C1=C(C)NC(=S)NC1c1cccc(O)c1 (stereo unspecified)
active: MCC-13 1480 nM | UISO 148 nM | WaGa 52.6 nM
inactive: MKL-2

CC(C=CC=C(C)C=CC1=C(C)CCCC1(C)C)=CC=CC=C(C)C=CC=C(C)C=CC1=C(C)CCCC1(C)C
inactive: MCC-13 | MKL-1 | UISO

COC[C@H](NC(=O)c1cnc(C)s1)C(=O)N[C@@H](COC)C(=O)N[C@@H](Cc1ccccc1)C(=O)[C@@]1(C)CO1
active: MCC-13 526 nM | MKL-1 418 nM | UISO 235 nM | WaGa 118 nM

C[C@@H]1CC[C@@]2(OC1)OC1CC3C4CC=C5CC(O)CCC5(C)C4CCC3(C)C1[C@@H]2C (stereo partly specified)
inactive: MCC-13 | MKL-1 | MKL-2 | UISO | WaGa

CCOC(=O)N1CCN([N+]([O-])=NOc2ccc([N+](=O)[O-])cc2C#N)CC1
active: MCC-13 2640 nM | MKL-1 1660 nM | MKL-2 1180 nM | WaGa 3720 nM

COc1cccc2c1C(=O)c1c(O)c3c(c(O)c1C2=O)C[C@@](O)(C(=O)CO)C[C@@H]3O[C@H]1C[C@H](N)[C@H](OC2CCCCO2)[C@H](C)O1 (stereo partly specified)
active: MCC-13 5260 nM | MKL-1 2640 nM | UISO 1660 nM | WaGa 1660 nM

O=C(O)C(=O)Nc1cccc(C2=NN=N[N]2)c1
inactive: MCC-13 | MKL-1 | MKL-2 | UISO | WaGa | [1]

COc1ccc2c(c1OC)C(=O)OC2[C@H]1c2c(cc3c(c2OC)OCO3)CCN1C (stereo partly specified)
inactive: MKL-2
active: MCC-13 2960 nM | UISO 469 nM

COc1cc(C)c(Sc2cnc(NC(=O)c3ccc(CNC(C)C(C)(C)C)cc3)s2)cc1C(=O)N1CCN(C(C)=O)CC1 (stereo unspecified)
inactive: MCC-13
active: MKL-1 20900 nM | UISO 18700 nM | WaGa 16600 nM

COc1ccnc2[nH]cc(C(=O)C(=O)N3CCN(C(=O)c4ccccc4)C[C@@H]3C)c12
inactive: MCC-13 | MKL-1 | MKL-2 | UISO | WaGa

O=c1[nH]c(=O)n([C@H]2C[C@@H](O)[C@@H](CO)O2)cc1F
active: MCC-13 332 nM | WaGa 66.2 nM

Oc1ccc([C@@H]2Oc3ccc(O)cc3[C@@H]3CCC[C@@H]32)cc1
active: UISO 18700 nM
inactive: MCC-26 | C33A | Es-2 | OV90 | Tov-21-G

C[C@H]1[C@@H](OC(=O)CCC(=O)O)O[C@@H]2O[C@@]3(C)CC[C@@H]4[C@H](C)CC[C@@H]1[C@@]24OO3
inactive: MCC-26 | CASKI | OV90 | SKOV3
active: MKL-1 10500 nM | MKL-2 5260 nM | UISO 4180 nM | WaGa 6620 nM
